AmpC inh detg: AmpC beta-lactamase inhibition with detergent present; P00811; AmpC hydrolysis of nitrocefin, absorbance 480 nm, 0.01% Triton; Potency, µM (series often up to 114 µM), hits mostly inhibitors; actives 0.041% (n = 370,000); also: nearly all actives have a fitted effect of over 25% in size
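20 mM phosphate pH 7.0 + 0.01% (detergent screen) or 0.0001% Triton X-100; 5.3 nM AmpC reagent; cpd preinc 15 min RT; nitrocefin (800 uM stock) to start; A480 q20 s × 4 min; Activity was normalised to no-enzyme and no-compound control wells.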
SARS PLpro yeast: blocks SARS-CoV papain-like protease in a yeast assay; S. cerevisiae expressing SARS-CoV PLpro, growth rescue; Potency, µM (series often up to 32.9 µM), usual class: activators; actives 0.19% (n = 330,000); AID 485353; calls by dose curve; also: nearly all actives have a fitted effect of over 55% in size
Giardia FBPA inh-1: inhibitors of Giardia lamblia fructose-1,6-bisphosphate aldolase | Potency, µM (doses to about 59.6 µM), usual class: inhibitors | actives 0.71% (n = 290,000) | purified Giardia FBPA | A8B2U2; also: nearly all actives have a fitted effect of over 55% in size
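Giardia FBPA (40 nM reagent) was preincubated 10 min at RT with compound (up to 57.5 uM final), then substrate plus GAPDH/TPI/NAD/arsenate coupling system with diaphorase/resazurin was added; resorufin fluorescence (525/598 nm) was read after 20 min.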
NS1 function inh: influenza NS1 inhibition; Potency, µM (top dose mostly 46.1 µM); actives 0.4% (n = 270,000); AID 2326; calls by dose curve; also: actives are rising curves; nearly all actives have a fitted effect of over 50% in size
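S. cerevisiae expressing influenza A NS1, grown in glucose, washed, then diluted 1:100 into pH 6.0 -URA galactose medium with 23 nl compound. Growth recovery read as OD600; NS1-free strain serves as control.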
AmpC no deterg: AmpC beta-lactamase inhibition without detergent; P00811; Potency, µM (series often up to 57.1 µM), hits mostly inhibitors; actives 0.52% (n = 330,000); AmpC nitrocefin hydrolysis, absorbance 480 nm, 0.0001% Triton; AID 485341; also: nearly all actives have a fitted effect of over 20% in size
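20 mM phosphate pH 7.0 + 0.01% (detergent screen) or 0.0001% Triton X-100; 5.3 nM AmpC reagent; cpd preinc 15 min RT; nitrocefin (800 uM stock) to start; A480 q20 s × 4 min; Activity was normalised to no-enzyme and no-compound control wells.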
Giardia growth: inhibitors of Giardia lamblia growth. Giardia lamblia trophozoite growth inhibition. actives 5% (n = 1,500). shares compounds with Giardia FBPA inh-1. Potency, µM (titrated, usually from 57.5 µM), most hits filed as inhibitors;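 also: trophozoites exposed to compound for 48 h at 37 °C; nearly all actives have a fitted effect of over 70% in size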
Mammal cell tox: mammalian cytotoxicity of Giardia aldolase inhibitor hits. actives 4% (n = 1,500). shares compounds with Giardia FBPA inh-1. AID 2786. Potency, µM (highest dose often 57.5 µM), actives largely listed as inhibitors. mammalian cell viability counter-screen, qHTS;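 also: Chinese hamster ovary cells used as mammalian cytotoxicity surrogate; viability measured as cellular ATP by luminescence; compound exposure lasted 48 h before reading; nearly all actives have a fitted effect of over 60% in size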
Giardia FBPA inh-2: confirmation of Giardia fructose-bisphosphate aldolase inhibitors; actives 5% (n = 1,500); Potency, µM (titrated, usually from 57.5 µM), actives largely listed as inhibitors; purified Giardia aldolase enzyme activity, qHTS; shares compounds with Giardia FBPA inh-1; AID 2787; also: nearly all actives have a fitted effect of over 45% in size
Rabbit FBPA inh: blocks rabbit muscle aldolase in Giardia aldolase selectivity test; shares compounds with Giardia FBPA inh-1; Rabbit muscle FBPA enzyme inhibition, selectivity counter-screen; Potency, µM (highest dose often 57.5 µM), most hits filed as inhibitors; actives 4% (n = 1,500); also: nearly all actives have a fitted effect of over 60% in size
Target sequence (P00883 whole entry, looked up): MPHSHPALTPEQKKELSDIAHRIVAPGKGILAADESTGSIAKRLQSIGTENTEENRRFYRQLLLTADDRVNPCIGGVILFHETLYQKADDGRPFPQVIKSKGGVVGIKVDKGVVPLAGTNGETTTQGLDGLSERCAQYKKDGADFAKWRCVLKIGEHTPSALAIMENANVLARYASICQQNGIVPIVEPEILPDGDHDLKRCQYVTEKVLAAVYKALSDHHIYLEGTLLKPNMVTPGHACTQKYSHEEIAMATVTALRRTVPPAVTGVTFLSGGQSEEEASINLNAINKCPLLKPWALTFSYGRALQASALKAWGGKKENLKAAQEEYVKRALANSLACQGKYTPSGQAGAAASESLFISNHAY
GAPDH counter: GAPDH inhibition flagged for Giardia aldolase hits; AID 2795; Potency, µM (doses to about 57.5 µM), actives largely listed as inhibitors; shares compounds with Giardia FBPA inh-1; GAPDH coupling enzyme counterscreen, biochemical, qHTS; actives 6% (n = 1,500); also: nearly all actives have a fitted effect of over 55% in size
A number is an active result; - = inactive; ? = inconclusive; . = no result given; [ ] = remark or other dose. Compounds with a hit are over-represented: about 1.4% of the library has one in this group of screens. Unless noted, calls follow the shape of the dose curve; as a rule, active = well fitted curve in the direction sought with a large enough effect; inconclusive = small, poorly fitted or top-dose-only effect, or another doubt; inactive = no such curve, though single readings can be large; an effect the other way counts as inactive or inconclusive.

SMILES	AmpC inh detg	SARS PLpro yeast	Giardia FBPA inh-1	NS1 function inh	AmpC no deterg	Giardia growth	Mammal cell tox	Giardia FBPA inh-2	Rabbit FBPA inh	GAPDH counter
Cc1ccccc1OCC(O)Cn1nnc2ccccc21 (stereo not given)	-	-	-	-	-	.	.	.	.	.
O=[N+]([O-])c1ccc(O)c(/C=N/Nc2ccccn2)c1	-	?	5µM	-	-	?	20µM	?	-	-
Cc1nnc(NC(=O)c2ccc(S(=O)(=O)N3CC(C)CC(C)C3)cc2)o1 (stereo not given)	?	-	-	-	-	.	.	.	.	.
COc1ccc2c(c1)c1c(c(=O)n(-c3cccc(C)c3)c(=O)n1CC(=O)NCCC1=CCCCC1)n2C	-	.	.	.	.	.	.	.	.	.
COCCNC(=S)NN=C1CCCCCC1	-	-	19.9µM	-	-	-	-	-	-	-
COc1ccc(NC(=O)CCN2CCN(S(=O)(=O)c3cc(Cl)ccc3OC)CC2)cc1	-	-	.	-	-	.	.	.	.	.
Cc1ccc(C(=O)N/N=C\c2ccc([N+](=O)[O-])o2)cn1	-	-	11.2µM	-	-	3.16µM	-	-	-	-
O=C(C1CCCN(Cc2ccccc2F)C1)N1CCCCC1 (stereo not given)	-	-	13µM	-	-	-[10.4 µM]	-	-	-	-
O=C(CCn1c(=O)c2sccc2n(Cc2cc(=O)n3ccccc3n2)c1=O)NCc1ccco1	-	-	-	-	-	.	.	.	.	.
C=CCS(=O)(=O)c1nc2ccccc2s1	-	-	-	-	-	.	.	.	.	.
CC1(C)CC(=O)C(/C=N/n2cnc3ccccc3c2=O)=C(O)C1	?	-	17.7µM	-	-	-	-	-	-	-
CCCC(C)c1nnc(NC(=O)c2cc(C(=O)OC)cc([N+](=O)[O-])c2)s1 (stereo not given)	?	-	18µM	-	-	?	-	-	-	-
COc1ccc(N2CCN(C(=O)CSc3nnc(C)c(=O)[nH]3)CC2)cc1	-	-	12.6µM	-	-	-	-	-	-	-
CC(C)NC(=O)CSc1nccc(-c2cccs2)n1	-	-	-	-	-	.	.	.	.	.
Cc1cc(C)cc(NC(=O)c2ccc(S(=O)(=O)N(C)CC3CCCO3)cc2)c1 (stereo not given)	-	-	.	-	-	.	.	.	.	.
COc1cccc(NC(=S)NC(=O)c2cccnc2)c1	-	-	3.5µM	-	-	-	-	-	-	-
O=C(O)CN1C(=O)CN=C(c2ccccn2)c2cc(Cl)ccc21	-	-	20µM	-	-	-	-	-	-	-
NC(=O)C1CCN(CC(=O)Nc2nccs2)CC1	?	-	3.5µM	-	-	?	-	-	-	-
CC(N=Cc1cc([N+](=O)[O-])ccc1O)c1ccccc1 (stereo not given)	-	-	-	.	-	.	.	.	.	.
O=C(N/N=C/c1cccc([N+](=O)[O-])c1)c1cc(-c2ccccc2)nc2ccccc12	-	-	-	-	-	.	.	.	.	.
Cc1cc(C(=O)N2CCN(c3cccc(Cl)c3)CC2)c2c(C)nn(-c3ccccc3Cl)c2n1	-	.	.	.	.	.	.	.	.	.
O=C(N/N=C/c1ccccn1)c1ccc2nc[nH]c2c1	-	-	15.8µM	-	-	-[10.4 µM]	-	-	-	-
COc1ccc(NC(=S)N(CCCN2CCOCC2)C(C)c2cc3cccc(OC)c3o2)cc1 (stereo not given)	-	-	11µM	.	-	?	-	-	-	-
Cc1ccc(C(=O)N/N=C\c2ccccn2)cn1	-	-	7.92µM	-	-	-	-	-	-	-
CCOC(=O)CN(C(=O)Cn1nnc2ccccc21)C(C(=O)NCCOC)c1ccccc1 (stereo not given)	-	-	-	-	-	.	.	.	.	.
O=C(NC(=S)Nc1cccnc1Cl)c1ccc(F)cc1	-	-	14.1µM	-	-	?	-	-	-	-
NC(=O)c1cc[n+](CC2=C(C(=O)[O-])N3C(=O)[C@@H](NC(=O)Cc4cccs4)[C@@H]3SC2)cc1	.	.	-	.	.	.	.	.	.	.
O=c1c(O)cccc2cc(O)c(O)c(O)c12	?	-	14.1µM	-	10µM	-	-	10.3µM	16.3µM	36.6µM
